Test results published in ChEMBL document CHEMBL1961873, “Compounds: GSK PKIS; Assays: Nanosyn kinase panel” (2012).

How the values were obtained:
[1] = molecular target: RAC-alpha serine/threonine-protein kinase (Homo sapiens) (UniProt P31749); details: at 0.1 µM
[2] = molecular target: RAC-alpha serine/threonine-protein kinase (Homo sapiens) (UniProt P31749); details: at 1 µM
[3] = molecular target: RAC-beta serine/threonine-protein kinase (Homo sapiens) (UniProt P31751); details: at 0.1 µM
[4] = molecular target: RAC-beta serine/threonine-protein kinase (Homo sapiens) (UniProt P31751); details: at 1 µM
[5] = molecular target: RAC-gamma serine/threonine-protein kinase (Homo sapiens) (UniProt Q9Y243); details: at 0.1 µM
[6] = molecular target: RAC-gamma serine/threonine-protein kinase (Homo sapiens) (UniProt Q9Y243); details: at 1 µM
[7] = molecular target: G protein-coupled receptor kinase 6 (Homo sapiens) (UniProt P43250); details: at 0.1 µM
[8] = molecular target: G protein-coupled receptor kinase 6 (Homo sapiens) (UniProt P43250); details: at 1 µM
[9] = molecular target: T1, Rhodopsin kinase GRK7 (Homo sapiens) (UniProt Q8WTQ7); details: at 0.1 µM
T1 sequence (whole entry): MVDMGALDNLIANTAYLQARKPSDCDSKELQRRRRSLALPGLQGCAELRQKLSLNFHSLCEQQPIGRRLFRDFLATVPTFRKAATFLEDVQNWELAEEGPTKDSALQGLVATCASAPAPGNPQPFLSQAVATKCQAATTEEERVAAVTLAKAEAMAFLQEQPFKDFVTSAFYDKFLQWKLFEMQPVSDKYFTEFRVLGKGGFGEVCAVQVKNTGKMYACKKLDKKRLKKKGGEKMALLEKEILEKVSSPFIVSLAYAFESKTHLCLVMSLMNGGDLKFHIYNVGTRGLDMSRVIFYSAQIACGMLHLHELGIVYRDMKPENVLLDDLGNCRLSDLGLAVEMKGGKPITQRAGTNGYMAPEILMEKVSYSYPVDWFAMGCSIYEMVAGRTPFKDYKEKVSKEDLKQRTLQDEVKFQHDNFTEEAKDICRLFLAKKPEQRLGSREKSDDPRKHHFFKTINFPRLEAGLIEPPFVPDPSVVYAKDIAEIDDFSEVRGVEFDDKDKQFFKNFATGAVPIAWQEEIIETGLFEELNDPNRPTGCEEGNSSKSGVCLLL

[10] = molecular target: T1, Rhodopsin kinase GRK7 (Homo sapiens); details: at 1 µM
[11] = molecular target: Serine/threonine-protein kinase MRCK alpha (Homo sapiens) (UniProt Q5VT25); details: at 0.1 µM
[12] = molecular target: Serine/threonine-protein kinase MRCK alpha (Homo sapiens) (UniProt Q5VT25); details: at 1 µM
[13] = molecular target: Serine/threonine-protein kinase MRCK beta (Homo sapiens) (UniProt Q9Y5S2); details: at 0.1 µM
[14] = molecular target: Serine/threonine-protein kinase MRCK beta (Homo sapiens) (UniProt Q9Y5S2); details: at 1 µM
[15] = molecular target: Ribosomal protein S6 kinase alpha-5 (Homo sapiens) (UniProt O75582); details: at 0.1 µM
[16] = molecular target: Ribosomal protein S6 kinase alpha-5 (Homo sapiens) (UniProt O75582); details: at 1 µM
[17] = molecular target: Ribosomal protein S6 kinase alpha-4 (Homo sapiens) (UniProt O75676); details: at 0.1 µM
[18] = molecular target: Ribosomal protein S6 kinase alpha-4 (Homo sapiens) (UniProt O75676); details: at 1 µM
[19] = molecular target: Ribosomal protein S6 kinase beta-1 (Homo sapiens) (UniProt P23443); details: at 0.1 µM
[20] = molecular target: Ribosomal protein S6 kinase beta-1 (Homo sapiens) (UniProt P23443); details: at 1 µM

Sequence of RAC-gamma serine/threonine-protein kinase (Homo sapiens) (Q9Y243 whole entry): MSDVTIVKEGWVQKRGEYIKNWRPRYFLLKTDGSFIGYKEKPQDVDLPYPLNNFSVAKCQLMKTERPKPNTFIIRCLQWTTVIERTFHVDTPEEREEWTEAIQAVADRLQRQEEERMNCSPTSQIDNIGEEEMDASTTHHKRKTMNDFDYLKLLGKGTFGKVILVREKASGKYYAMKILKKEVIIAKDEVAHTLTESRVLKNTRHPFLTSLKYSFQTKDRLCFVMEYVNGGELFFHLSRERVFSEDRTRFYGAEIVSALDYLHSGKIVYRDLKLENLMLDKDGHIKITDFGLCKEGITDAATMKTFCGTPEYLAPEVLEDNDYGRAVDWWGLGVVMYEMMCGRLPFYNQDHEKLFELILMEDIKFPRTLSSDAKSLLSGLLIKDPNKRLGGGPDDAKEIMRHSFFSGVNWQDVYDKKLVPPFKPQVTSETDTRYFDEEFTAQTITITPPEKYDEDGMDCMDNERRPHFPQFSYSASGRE
Sequence of Ribosomal protein S6 kinase beta-1 (Homo sapiens) (P23443 whole entry, looked up): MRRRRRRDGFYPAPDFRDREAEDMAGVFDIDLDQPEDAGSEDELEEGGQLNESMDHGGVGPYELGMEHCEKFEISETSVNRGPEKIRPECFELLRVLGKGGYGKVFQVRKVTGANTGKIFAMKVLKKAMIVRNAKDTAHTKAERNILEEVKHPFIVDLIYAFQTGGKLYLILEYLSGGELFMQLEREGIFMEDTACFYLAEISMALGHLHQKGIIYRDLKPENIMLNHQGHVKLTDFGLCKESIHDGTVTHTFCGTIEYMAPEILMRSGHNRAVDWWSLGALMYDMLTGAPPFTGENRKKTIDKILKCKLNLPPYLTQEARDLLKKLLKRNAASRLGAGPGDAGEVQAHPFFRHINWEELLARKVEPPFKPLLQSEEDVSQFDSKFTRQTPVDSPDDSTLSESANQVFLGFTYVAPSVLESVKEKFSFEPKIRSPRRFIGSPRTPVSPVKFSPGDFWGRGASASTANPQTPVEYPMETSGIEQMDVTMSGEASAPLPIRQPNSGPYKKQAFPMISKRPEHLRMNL
Sequence of Serine/threonine-protein kinase MRCK beta (Homo sapiens) (Q9Y5S2 whole entry): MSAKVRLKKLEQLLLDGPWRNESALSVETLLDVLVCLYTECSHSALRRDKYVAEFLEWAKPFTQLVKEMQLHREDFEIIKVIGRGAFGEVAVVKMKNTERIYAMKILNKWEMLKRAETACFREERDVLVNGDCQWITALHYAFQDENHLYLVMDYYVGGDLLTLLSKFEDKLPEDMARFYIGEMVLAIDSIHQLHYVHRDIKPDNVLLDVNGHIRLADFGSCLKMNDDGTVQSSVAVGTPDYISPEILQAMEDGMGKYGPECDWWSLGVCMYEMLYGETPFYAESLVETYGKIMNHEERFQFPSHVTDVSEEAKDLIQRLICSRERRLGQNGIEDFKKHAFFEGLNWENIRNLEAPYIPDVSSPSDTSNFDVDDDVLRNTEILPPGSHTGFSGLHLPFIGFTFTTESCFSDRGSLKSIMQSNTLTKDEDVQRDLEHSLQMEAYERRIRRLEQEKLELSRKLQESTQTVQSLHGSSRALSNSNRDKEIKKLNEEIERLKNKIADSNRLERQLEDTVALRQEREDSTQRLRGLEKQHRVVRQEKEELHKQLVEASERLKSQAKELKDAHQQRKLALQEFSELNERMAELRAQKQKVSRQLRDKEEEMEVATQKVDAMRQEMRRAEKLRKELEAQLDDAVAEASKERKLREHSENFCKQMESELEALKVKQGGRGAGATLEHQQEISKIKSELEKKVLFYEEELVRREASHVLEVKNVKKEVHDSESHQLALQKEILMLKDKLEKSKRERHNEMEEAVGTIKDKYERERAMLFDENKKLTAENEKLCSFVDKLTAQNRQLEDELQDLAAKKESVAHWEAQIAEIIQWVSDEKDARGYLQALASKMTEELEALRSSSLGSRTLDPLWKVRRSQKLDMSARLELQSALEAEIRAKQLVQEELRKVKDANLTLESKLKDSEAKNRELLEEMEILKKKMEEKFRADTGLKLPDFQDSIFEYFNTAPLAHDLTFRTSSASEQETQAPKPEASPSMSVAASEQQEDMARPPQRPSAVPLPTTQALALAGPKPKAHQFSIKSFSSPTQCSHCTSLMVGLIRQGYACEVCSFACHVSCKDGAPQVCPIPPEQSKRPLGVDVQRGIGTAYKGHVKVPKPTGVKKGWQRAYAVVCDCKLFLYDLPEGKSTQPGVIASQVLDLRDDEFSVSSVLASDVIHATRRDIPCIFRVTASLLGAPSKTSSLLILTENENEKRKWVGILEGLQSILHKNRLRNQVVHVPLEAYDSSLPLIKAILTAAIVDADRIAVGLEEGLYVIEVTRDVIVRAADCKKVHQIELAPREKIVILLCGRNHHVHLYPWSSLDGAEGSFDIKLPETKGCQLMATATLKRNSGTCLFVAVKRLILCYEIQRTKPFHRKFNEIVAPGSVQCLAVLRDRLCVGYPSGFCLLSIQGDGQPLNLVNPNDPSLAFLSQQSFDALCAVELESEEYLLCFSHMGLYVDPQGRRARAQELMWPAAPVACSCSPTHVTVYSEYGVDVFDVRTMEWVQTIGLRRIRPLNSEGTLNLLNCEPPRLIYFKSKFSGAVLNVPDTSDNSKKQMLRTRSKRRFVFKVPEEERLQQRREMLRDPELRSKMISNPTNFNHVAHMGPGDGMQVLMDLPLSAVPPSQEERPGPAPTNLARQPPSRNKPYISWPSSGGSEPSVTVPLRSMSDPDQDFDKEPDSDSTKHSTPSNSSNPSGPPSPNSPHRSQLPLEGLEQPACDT
Sequence of Serine/threonine-protein kinase MRCK alpha (Homo sapiens) (Q5VT25 whole entry): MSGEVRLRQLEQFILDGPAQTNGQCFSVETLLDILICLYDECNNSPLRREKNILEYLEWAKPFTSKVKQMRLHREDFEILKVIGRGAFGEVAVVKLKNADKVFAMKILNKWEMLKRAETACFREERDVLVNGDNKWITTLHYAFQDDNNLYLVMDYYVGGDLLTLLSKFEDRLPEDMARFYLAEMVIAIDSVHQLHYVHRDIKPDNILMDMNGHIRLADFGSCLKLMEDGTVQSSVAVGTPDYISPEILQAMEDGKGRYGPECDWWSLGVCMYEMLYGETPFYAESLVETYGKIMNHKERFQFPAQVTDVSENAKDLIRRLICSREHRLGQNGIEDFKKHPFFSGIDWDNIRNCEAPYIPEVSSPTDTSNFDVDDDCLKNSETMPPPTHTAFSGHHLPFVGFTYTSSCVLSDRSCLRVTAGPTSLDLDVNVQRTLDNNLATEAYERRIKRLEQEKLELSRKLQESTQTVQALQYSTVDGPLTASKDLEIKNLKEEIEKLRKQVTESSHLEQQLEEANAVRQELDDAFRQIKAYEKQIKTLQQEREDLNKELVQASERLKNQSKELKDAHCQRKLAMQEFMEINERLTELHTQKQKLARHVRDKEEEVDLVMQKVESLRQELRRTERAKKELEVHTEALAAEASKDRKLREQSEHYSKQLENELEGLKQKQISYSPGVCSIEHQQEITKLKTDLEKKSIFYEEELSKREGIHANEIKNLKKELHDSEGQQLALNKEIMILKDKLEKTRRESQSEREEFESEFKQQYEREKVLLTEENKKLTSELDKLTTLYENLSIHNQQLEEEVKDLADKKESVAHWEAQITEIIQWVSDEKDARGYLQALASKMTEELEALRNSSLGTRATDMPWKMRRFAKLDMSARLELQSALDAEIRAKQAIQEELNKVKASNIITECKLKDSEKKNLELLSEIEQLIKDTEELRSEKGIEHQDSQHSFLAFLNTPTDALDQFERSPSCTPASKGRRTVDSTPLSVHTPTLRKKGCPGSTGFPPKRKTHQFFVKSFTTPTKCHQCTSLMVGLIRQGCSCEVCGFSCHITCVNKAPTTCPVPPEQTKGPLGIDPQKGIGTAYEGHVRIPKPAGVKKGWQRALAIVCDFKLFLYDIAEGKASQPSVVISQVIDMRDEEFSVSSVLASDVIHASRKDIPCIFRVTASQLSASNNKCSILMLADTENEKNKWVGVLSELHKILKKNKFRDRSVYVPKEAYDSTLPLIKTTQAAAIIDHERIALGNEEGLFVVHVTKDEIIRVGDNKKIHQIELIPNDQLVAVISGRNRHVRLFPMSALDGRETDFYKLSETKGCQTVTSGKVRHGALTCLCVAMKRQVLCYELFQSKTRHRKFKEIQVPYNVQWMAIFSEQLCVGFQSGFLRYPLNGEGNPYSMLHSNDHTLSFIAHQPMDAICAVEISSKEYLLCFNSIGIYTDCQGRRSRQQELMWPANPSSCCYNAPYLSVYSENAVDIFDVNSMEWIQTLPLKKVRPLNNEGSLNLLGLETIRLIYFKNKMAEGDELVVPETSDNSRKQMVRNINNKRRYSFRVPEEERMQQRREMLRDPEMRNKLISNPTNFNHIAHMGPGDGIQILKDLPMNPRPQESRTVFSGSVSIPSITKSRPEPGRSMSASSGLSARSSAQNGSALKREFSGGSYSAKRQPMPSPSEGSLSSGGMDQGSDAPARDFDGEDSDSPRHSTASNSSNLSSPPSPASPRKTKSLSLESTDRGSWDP
Sequence of G protein-coupled receptor kinase 6 (Homo sapiens) (P43250 whole entry, looked up): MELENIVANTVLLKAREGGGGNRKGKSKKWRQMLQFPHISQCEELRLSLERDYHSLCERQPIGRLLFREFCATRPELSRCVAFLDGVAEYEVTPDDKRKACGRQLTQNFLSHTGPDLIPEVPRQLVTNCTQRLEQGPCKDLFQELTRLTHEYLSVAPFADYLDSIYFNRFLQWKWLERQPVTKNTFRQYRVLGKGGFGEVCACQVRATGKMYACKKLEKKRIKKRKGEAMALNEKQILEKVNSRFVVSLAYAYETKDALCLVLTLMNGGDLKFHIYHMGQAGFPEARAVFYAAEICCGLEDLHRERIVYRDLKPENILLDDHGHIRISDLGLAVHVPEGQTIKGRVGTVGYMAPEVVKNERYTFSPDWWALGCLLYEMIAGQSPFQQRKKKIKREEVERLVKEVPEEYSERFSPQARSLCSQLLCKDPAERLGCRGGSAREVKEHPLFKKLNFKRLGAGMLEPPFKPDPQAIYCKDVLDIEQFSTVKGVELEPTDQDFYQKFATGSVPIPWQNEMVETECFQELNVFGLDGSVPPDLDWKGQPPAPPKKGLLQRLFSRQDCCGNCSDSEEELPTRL

Row | Compound | inhibition [1] [%] | inhibition [2] [%] | inhibition [3] [%] | inhibition [4] [%] | inhibition [5] [%] | inhibition [6] [%] | inhibition [7] [%] | inhibition [8] [%] | inhibition [9] [%] | inhibition [10] [%] | inhibition [11] [%] | inhibition [12] [%] | inhibition [13] [%] | inhibition [14] [%] | inhibition [15] [%] | inhibition [16] [%] | inhibition [17] [%] | inhibition [18] [%] | inhibition [19] [%] | inhibition [20] [%]
1 | CCN1CCC(CC(=O)Nc2n[nH]c3nc(-c4cccs4)c(Br)cc23)CC1 | -2.05 | -0.11 | -3.94 | -1.99 | -2.82 | 2.59 | -0.66 | -2.54 | -7.57 | -4.43 | -1 | -0.59 | 0.24 | 0.47 | -2.28 | 0.61 | -2.08 | -1.67 | -1.91 | 0.59
2 | CCn1c(-c2nonc2N)nc2cncc(C(=O)N3CC[C@H](N)C3)c21 | 3.33 | 19.5 | 3.72 | 13.3 | 5.44 | 32.9 | 6.84 | 8.03 | 3.41 | 10.7 | 14.5 | 68.7 | 23.1 | 67.2 | 67.9 | 81.4 | 44.5 | 74.3 | 32.9 | 80.3
3 | NS(=O)(=O)c1cccc(-c2ccc3c(NC(=O)C4CC4)n[nH]c3c2)c1 | -2.14 | -1.44 | -4.21 | -1.31 | -1.31 | -2.99 | 1.43 | 2.82 | -7.07 | -0.65 | 0.11 | -0.38 | 0.03 | 2.23 | -0.03 | 1.96 | -0.84 | 0.37 | -1.3 | 0.07
4 | CCc1cccc(NC(=O)Nc2ccc(Oc3ccc4nc(NC(=O)OC)[nH]c4c3)cc2)c1 | 1.36 | 0.06 | 1.23 | 1.45 | 2.78 | -0.71 | 2.37 | 2.68 | 4.8 | 15.6 | 1.75 | 2.04 | 0.03 | 0.65 | -4.58 | -1.65 | 1.22 | 1.3 | 4.31 | 5.19
5 | Cc1ccc(NC(=O)c2ccnc(N3CCCC3)c2)cc1-c1ccc(C(=O)NCC2CC2)cc1 | -2.27 | -3.57 | -1.45 | -1.55 | -3.88 | -2.23 | 2.49 | 0.85 | 5.08 | 10.4 | 1.01 | -0.76 | 1.8 | 2.5 | 2.8 | 2.72 | 3.43 | 8.63 | 1.53 | 2.76
6 | O=C1NC(=O)C(N2CCc3ccccc32)=C1c1ccc(Cl)cc1 | 1.09 | 1.67 | 1.7 | 2.85 | 2.52 | 1.75 | 0.71 | 3.31 | 2.29 | 7.76 | 0.19 | 0.98 | 0.69 | 1.86 | 9.94 | 7.93 | 1.73 | 4.02 | 1.81 | 1.76
7 | CC(=O)Nc1cccc(C#Cc2cncnc2Nc2ccc(OCc3cccc(F)c3)c(Cl)c2)n1 | -0.69 | 0.42 | -1.3 | -0.21 | -1.1 | -0.11 | 0.73 | 6.19 | 1.16 | 11.2 | 2.04 | 4.47 | 0.72 | 3.16 | 8.63 | 10.1 | 2.79 | 4.81 | 0.05 | 0.93
8 | Cn1cc(C=C2C(=O)Nc3cccnc32)c2ccccc21 | 0.73 | 0.22 | 1.08 | 1.6 | 1.15 | 0.99 | -1.62 | 6.18 | 3.02 | 10.6 | 0.96 | 0.55 | 1.17 | 0.99 | 2.12 | 3.29 | 2.56 | 10.1 | 1.61 | 3.78
9 | O=C1NC(=O)C(c2ccc(Cl)cc2)=C1Nc1ccc(Cl)c(C(=O)O)c1 | -1.69 | -1.52 | -2.06 | -1.58 | -1.65 | -1.06 | 2.37 | -0.84 | -5.23 | -4.79 | -0.29 | -0.46 | 0.31 | -0.42 | -1.75 | -1.95 | -2.17 | -1.54 | -1.54 | -1.25
10 | O=C1Nc2ccc(C(=O)c3ccco3)cc2C1=Cc1cc(Cl)c(O)c(Cl)c1 | 0.57 | 1.08 | 1.49 | 0.98 | 1.75 | 0.62 | 29.7 | 79.6 | 30.6 | 54.8 | -0.25 | 1.33 | -0.3 | 1.6 | 2.41 | 5.05 | 0.41 | 4.81 | 0.47 | 3.14
11 | CCn1c(-c2nonc2N)nc2c(C#CC(C)(C)O)nc(OC[C@@H](N)c3ccccc3)cc21 | 38.2 | 85.2 | 61.2 | 91.1 | 48.4 | 87.2 | -1.09 | -0.69 | -0.18 | 16.6 | 12 | 48.2 | 11.1 | 48.5 | -5.71 | 8.99 | 1.92 | 19.7 | 5.44 | 36
12 | COc1ccc(COc2ccc(Cc3cnc(N)nc3N)cc2OC)cc1 | 0.82 | -0.15 | 0.33 | -0.17 | 0.61 | 0.93 | -3 | -5.27 | 11 | -7.03 | 1.99 | -0.63 | 3.11 | 3.93 | 8.75 | 5.97 | 1.99 | 1.84 | 1.54 | 0.73
13 | COc1cc2ncn(-c3cc(O[C@H](C)c4ccccc4Cl)c(C(N)=O)s3)c2cc1OC | 1.41 | 2.07 | 2.49 | 2.19 | 0.81 | 1.74 | 3.78 | 15 | 5.01 | 10.8 | 1.89 | 5.55 | 0.35 | 1.02 | -1.18 | 3.73 | 4.32 | 13.8 | 1.42 | 4.7
14 | CNC(=O)c1cncc(/C=C/c2c(Cl)cccc2Cl)c1 | -2.98 | -2.11 | -2.93 | -2.77 | -3.04 | 0.11 | 3.3 | 4.35 | 10.6 | 8.22 | 4.22 | 1.78 | 0.12 | 0.52 | 0.58 | 1.1 | 2.15 | 3.75 | 1.85 | 2.12
